Structures are written as SMILES. Records with an inconclusive call do not appear. Values without a mark were called inactive. Calls of active or inactive are those of the source. Calls follow the shape of the dose curve; as a rule, active = well fitted curve in the direction sought with a large enough effect in the repeat runs; inconclusive = weak or mixed curves; inactive = no such curve, though single readings can be large; an effect the other way counts as inactive or inconclusive.

A short description of experiment [1]: A CellTox Green Cytotoxicity Assay to monitor cytotoxicity in HEK293 cells - 40 hour (AID 1224871). Also: nearly all actives have a fitted effect of over 45% in size. The gist of the method: (§1)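 Each value comes from one timepoint of a single continuous run in which HEK293 cells with CellTox Green were exposed to compound for up to 40 h at 37 C, dye fluorescence rising with cell death.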
Experiment [2] in a line: qHTS RealTime-Glo MT Cell Viability Assay in HepG2 cells - 8 hour (AID 1224873). Also: nearly all actives have a fitted effect of over 55% in size. Summed up:
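HepG2 cells mixed with RealTime-Glo MT reagents (NanoLuc plus cell-permeant prosubstrate) were seeded at 600 cells/well, incubated 5 h at 37 C/5% CO2, then pinned with compounds in DMSO; nonlytic luminescence tracked viability during 40 h treatment.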

A short description of experiment [3]: qHTS RealTime-Glo MT Cell Viability Assay in HEK293 cells - 40 hour (AID 1224874). Also: nearly all actives have a fitted effect of over 50% in size. Also: potency is read from the fitted curve at half-maximal effect. The note with it: RealTime-Glo luminescence; max response: active compounds read low. The gist of the method: (§2)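 qHTS format; HEK293 cells with NanoLuc/prosubstrate reagent, 37 C/5% CO2 for 5 h pre-dosing; compounds 23 nL in DMSO; luminescence at each time point reflects viable cells.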
A general note: Quantitative high-throughput screening tests each substance at several concentrations.

Experiment [4] in a line: A CellTox Green Cytotoxicity Assay to monitor cytotoxicity in HEK293 cells - 24 hour (AID 1224875). Also: series mostly up to about 77 µM; nearly all actives have a fitted effect of over 45% in size. Summed up: as §1
Experiment [5] can be described thus: qHTS RealTime-Glo MT Cell Viability Assay in HepG2 cells - 32 hour (AID 1224877). Also: nearly all actives have a fitted effect of over 55% in size. Summed up: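 HepG2 cells (600/well) were dispensed with RealTime-Glo reagents, incubated 5 h at 37 °C, then treated with compounds in DMSO for up to 40 h. Nonlytic NanoLuc luminescence reflecting viable cells was read at each stated time point.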
The nature of experiment [6]: A CellTox Green Cytotoxicity Assay to monitor cytotoxicity in HepG2 cells - 24 hour (AID 1224878). Also: nearly all actives have a fitted effect of over 45% in size. Also: potency is read from the fitted curve at half-maximal effect. The gist of the method: (§3)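 Continuous culture of HepG2 cells with a membrane-impermeant DNA dye; rising fluorescence marks dead cells. Compound exposure lasted up to 40 h at 37 C, with reads every 8 h from 0 h.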
Experiment [7] in a line: A CellTox Green Cytotoxicity Assay to monitor cytotoxicity in HepG2 cells - 40 hour (AID 1224879). Also: nearly all actives have a fitted effect of over 40% in size. Also: potency is read from the fitted curve at half-maximal effect. The gist of the method: as §3
Experiment [8] can be described thus: qHTS RealTime-Glo MT Cell Viability Assay in HEK293 cells - 0 hour (AID 1224880). Also: top concentration of the series differs between compounds; nearly all actives have a fitted effect of over 45% in size. Summed up:
as §2

Experiment [9] is described as follows: A CellTox Green Cytotoxicity Assay to monitor cytotoxicity in HepG2 cells - 16 hour (AID 1224876). Also: nearly all actives have a fitted effect of over 45% in size. Also: potency is read from the fitted curve at half-maximal effect. The gist of the method: as §3
Experiment [10] is described as follows: qHTS RealTime-Glo MT Cell Viability Assay in HEK293 cells - 16 hour (AID 1224872). Also: nearly all actives have a fitted effect of over 50% in size. Also: potency is read from the fitted curve at half-maximal effect. Summed up: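 HEK293 cells seeded with NanoLuc/prosubstrate reagent, rested 5 h at 37 C, then dosed and kept at 37 C up to 40 h. Nonlytic real-time luminescence from viable cells read at 0, 8, 16, 24, 32 and 40 h.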
% is scaled to controls: 0 for no effect and ±100 for the full control effect.

As for `O=C(CCCN1CCC(n2c(=O)[nH]c3ccccc32)CC1)c1ccc(F)cc1`, the Potency result in experiment [1], in experiment [2], in experiment [4], in [5], in experiment [6] and in [7] was “inactive” each time. In experiment [3], the max response was -27.9%. In experiment [8], the molecule was called inactive.
As for `CCOP(=O)(N=C1SCCS1)OCC`, the Potency entry in experiment [1], in experiment [2], in experiment [4], in experiment [9], in experiment [5] and in [6] was “inactive” each time. For the same molecule, the Potency entry in [7] was “inactive”. In addition, in [3], the max response was 21.4%.
As for `Fc1ccc(C2(Cn3cncn3)OC2c2ccccc2Cl)cc1` (stereo unspecified), the Potency entry in experiment [2], in [9] and in experiment [5] was “inactive” in each case. The molecule was called inactive in [8].
In the case of `c1coc(-c2nc3ccccc3[nH]2)c1`, the Potency entry in [1], in [2], in experiment [4], in experiment [9], in experiment [5] and in [6] was “inactive” each time. Moreover, the Potency result in experiment [7] was “inactive”. The molecule was called inactive in [8].
On to `CCOP(=S)(Oc1cnc(C(C)(C)C)nc1)OC(C)C` (stereo unspecified), for which the Potency entry in experiment [10], in experiment [2], in experiment [4], in experiment [9] and in [7] was “inactive” each time. Further, the max response in experiment [3] is -10.5%. Moreover, the result in experiment [8] was inactive.
In the case of `CC1=C(C(=O)Nc2ccccc2)S(=O)(=O)CCO1`, the Potency result in experiment [2], in experiment [4], in [9], in [5], in [6] and in experiment [7] was “inactive” each time. Further, the Potency in [3] was 43.6 µM (active).
On to `CCCCOC(=O)[C@@H](C)Oc1ccc(Oc2ccc(C#N)cc2F)cc1`, for which the Potency result in experiment [1], in experiment [4], in experiment [9] and in [5] was “inactive” in each case. The Potency in experiment [10] was 13.7 µM (active); in [3] it was 38.7 µM (active).
On to `CSc1nc(N=[N+]=[N-])nc(NC(C)C)n1`, for which the Potency entry in experiment [1], in experiment [2], in experiment [4], in [9], in experiment [5] and in experiment [6] was “inactive” each time. Further, the Potency result in experiment [7] is “inactive”.
Consider `COP(=S)(OC)Oc1ccc(S(N)(=O)=O)cc1`, for which the Potency entry in experiment [1], in [10], in [4], in experiment [9], in [5] and in experiment [6] was “inactive” in each case. In addition, the Potency result in experiment [7] is “inactive”. Moreover, the outcome in experiment [8] was inactive.
For the molecule `COC(C)(C)C`, the Potency result in experiment [10], in [2], in experiment [4], in [9] and in [5] was “inactive” in each case. In addition, the max response in experiment [3] is 6.3%.
`CN1CCC(O)(c2ccc(F)cc2)C(C(=O)c2ccc(F)cc2)C1` (stereo unspecified): the Potency entry in [10], in [2] and in experiment [4] was “inactive” throughout. Moreover, the max response in experiment [3] is -17.3%. Also, the call in [8] was inactive.
Regarding `CN1C(=S)CN=C(c2ccccc2)c2cc(Cl)ccc21`, the Potency entry in experiment [10], in [2], in [4], in experiment [9], in experiment [5] and in experiment [6] was “inactive” throughout. The result in [8] was inactive.
`CC1CCCCC1NC(=O)Nc1ccccc1` (stereo unspecified): the Potency entry in experiment [1], in [2], in experiment [4], in [9], in [5] and in experiment [6] was “inactive” each time. For the same molecule, the Potency entry in experiment [7] is “inactive”.
Turning to `O=P(O)(Oc1ccccc1)Oc1ccccc1`, the Potency entry in experiment [1], in experiment [2], in experiment [9], in [6] and in [7] was “inactive” in each case. In addition, the max response in experiment [3] was 11.6%. Besides, the result in experiment [8] was inactive.
For `COc1ccc2c(c1OC)CN1CCc3cc4c(cc3C1C2)OCO4` (stereo unspecified), the Potency entry in [1], in experiment [2], in [4], in [9], in experiment [5] and in [6] was “inactive” in each case. Moreover, the Potency result in experiment [7] was “inactive”. For the same molecule, in experiment [8], the outcome was inactive.
Turning to `[As]#[In]`, the Potency entry in experiment [1], in experiment [2], in experiment [4], in [9] and in experiment [5] was “inactive” each time. For the same molecule, in [8], the result was inactive.
Consider `CCSC(=O)N(CC)C1CCCCC1`, for which the Potency entry in [10], in [2], in experiment [4], in experiment [9], in experiment [5] and in experiment [6] was “inactive” in each case. In [7], the Potency result is “inactive”. For the same molecule, the max response in [3] is -0.642%.
Take `[Cl][Sn]([Cl])([Cl])[Cl]`: the Potency entry in experiment [10], in experiment [2], in experiment [9], in experiment [5] and in [7] was “inactive” throughout. Also, in experiment [8], the call was inactive.
In the case of `CCCCc1ccc(O)cc1`, the Potency result in experiment [2], in experiment [4] and in [5] was “inactive” in each case. Also, the Potency in experiment [3] was 15.5 µM (active); in experiment [9], 21.8 µM (active); in experiment [6], 21.8 µM (active); in [7] it was 21.8 µM (active). In addition, the molecule was classed as inactive in experiment [8].
